This is an account of results in the supplement of paper PMC6555819.

What all share (assay): PBM binding z-score (relative to random genomic background probes); higher = stronger binding; sequences stand for … in GC…GCGATTGACAGCGTAGAATGAAGG
For experiment [1], the system named is FXR:RXRa (NR concentration 270 nM, RXRa partner concentration 90 nM). The method, boiled down:
(§1)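 Custom Agilent 4×180K protein-binding microarrays carried double-stranded probes, each with a 34-nt variable region. These regions held direct-repeat seeds, single-nucleotide variants, half-site ablations and random human genomic background sequences. Ligand-free nuclear receptor dimers were incubated on the arrays for 1 h, antibodies against each partner (one per run) detected binding, and scanned fluorescence was regression-normalized. Binding z-scores take the random background probes as reference.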

The test system of experiment [2] is LXRa:RXRa (NR concentration 270 nM, RXRa partner concentration 90 nM). The procedure, abridged: as §1
The test system of experiment [3] is LXRa homodimer (NR concentration 270 nM). The method, boiled down:
as §1

The subject of experiment [4] is LXRb:RXRa (NR concentration 270 nM, RXRa partner concentration 90 nM). The method, boiled down:
as §1

Experiment [5] has as its system LXRb homodimer (NR concentration 270 nM). The method, boiled down:
as §1

In experiment [6] the test system is PPARa:RXRa (NR concentration 270 nM, RXRa partner concentration 90 nM). The method, boiled down: as §1
The test system of experiment [7] is PPARg:RXRa (NR concentration 180 nM, RXRa partner concentration 90 nM). The procedure, abridged:
as §1

In experiment [8] the test system is PPARg:RXRa 270nM:90nM, anti-RXR (NR concentration 270 nM, RXRa partner concentration 90 nM). The procedure, abridged:
as §1

In experiment [9] the test system is PPARg:RXRa 30nM:10nM, anti-RXR (NR concentration 30 nM, RXRa partner concentration 10 nM). The method, boiled down: as §1
Experiment [10] has as its system PPARg:RXRa 90nM:30nM, anti-RXR (NR concentration 90 nM, RXRa partner concentration 30 nM). The method, boiled down:
as §1

In experiment [11] the test system is PPARg:RXRa DBDmut IVT, anti-RXR (DBD mutation: RXRa K156A/R161A, NR concentration 270 nM, RXRa partner concentration 90 nM). The procedure, abridged: as §1
For experiment [12], the system named is PPARg:RXRa IVT, anti-PPARg (NR concentration 270 nM, RXRa partner concentration 90 nM). The method, boiled down:
as §1

Experiment [13] deals with PPARg DBDmut:RXRa IVT, anti-PPARg (DBD mutation: PPARg1 K132A/R137A, NR concentration 270 nM, RXRa partner concentration 90 nM). The procedure, abridged:
as §1

Experiment [14] concerns PPARg DBDmut IVT, anti-PPARg (DBD mutation: PPARg1 K132A/R137A, NR concentration 270 nM). The method, boiled down: as §1
The test system of experiment [15] is PPARg homodimer (NR concentration 180 nM). The method, boiled down: as §1
The subject of experiment [16] is PXR:RXRa (NR concentration 270 nM, RXRa partner concentration 90 nM). The method, boiled down:
as §1

Experiment [17] relates to PXR homodimer (NR concentration 270 nM). The procedure, abridged:
as §1

Experiment [18] relates to RARa:RXR (NR concentration 270 nM, RXRa partner concentration 90 nM). The method, boiled down:
as §1

The subject of experiment [19] is RARa homodimer (NR concentration 270 nM). The method, boiled down:
as §1

The test system of experiment [20] is RARb:RXRa (NR concentration 270 nM, RXRa partner concentration 90 nM). The method, boiled down:
as §1

Consider CCAGACAGGTGAGAAGGTTACTCAGCCTCGATTA, for which the PBM binding z-score is 0.207 in experiment [1]; 0.568 in [2]; -0.0205 in [3]; 0.724 in experiment [4]; -0.277 in [5]; 1.54 in experiment [6]. For the same sequence, the PBM binding z-score in experiment [7] amounted to 0.536; in experiment [8], 0.872; in experiment [9], 0.0606; in experiment [10] it was 0.56; in experiment [11], 0.947; in experiment [12], 1.04. For the same sequence, the PBM binding z-score in [13] was -0.652; in experiment [14] it was -0.801; in experiment [15], 1.03; in experiment [16], 0.441; in experiment [17] it was 0.133; in [18], 1.23. Also, the PBM binding z-score was determined as 0.46 in [19] and 1.36 in [20].
For TCTGCTAGGTCAACGATGGTCAGCTATTCTGCTA, the PBM binding z-score was 3.16 in experiment [1]; 2.62 in experiment [2]; -0.457 in experiment [3]; 1.39 in experiment [4]; -0.158 in experiment [5]; 3.15 in experiment [6]. Besides, the PBM binding z-score in experiment [7] worked out at 2.42; in experiment [8], 2.96; in experiment [9] it was 2; in experiment [10], 2.29; in [11], 4.2; in experiment [12] it was 4.42. In addition, the PBM binding z-score is 0.0784 in experiment [13]; 0.733 in [14]; 0.972 in experiment [15]; 1.41 in experiment [16]; -1.08 in experiment [17]; 2.24 in experiment [18]. Moreover, the PBM binding z-score in [19] was -0.753; in experiment [20] it was 4.11.
On to CCGAATGGGGCATAAGGTTACCATAAGCCAGCCC, for which the PBM binding z-score is 0.489 in experiment [1]; 2.03 in experiment [2]; -0.224 in [3]; 0.966 in [4]; -0.843 in experiment [5]; 2.15 in experiment [6]. In addition, the PBM binding z-score turned out to be 2.29 in experiment [7]; 3.95 in [8]; 1.7 in [9]; 3.62 in experiment [10]; 0.417 in experiment [11]; 1.24 in experiment [12]. Besides, the PBM binding z-score in experiment [13] is -1.29; in experiment [14] it was -1.15; in [15], 0.844; in [16], 0.477; in experiment [17], -0.466; in [18], 1.55. Also, the figures for the PBM binding z-score in experiment [19] and in [20] were -0.315 and 1.79, respectively.
In the case of CAAACTAGATCACAGAGGTCAAAGTCCGTGCGTA, the PBM binding z-score in experiment [1] amounted to 4.82; in experiment [2] it was 5.45; in [3], 6.08; in [4], 5.22; in experiment [5], 2.14; in experiment [6] it was 5.26. The PBM binding z-score came out at 4.26 in experiment [7]; 4.86 in [8]; 2.01 in experiment [9]; 4.09 in [10]; 3.96 in [11]; 4.36 in experiment [12]. The PBM binding z-score was 1 in experiment [13]; 1.1 in experiment [14]; 4.38 in experiment [15]; 5.76 in experiment [16]; 2.93 in [17]; 6.13 in experiment [18]. Besides, the figures for the PBM binding z-score in experiment [19] and in experiment [20] were 2.65 and 4.05, respectively.
In the case of TCGAGTAAGTTAGTCGGGGCATTCAGCCAACATA, the PBM binding z-score in experiment [1] is -1.52; in experiment [2], -0.541; in [3] it was -0.717; in experiment [4] it was -0.128; in experiment [5], -0.869; in experiment [6], 0.00256. For the same sequence, the PBM binding z-score was -0.588 in experiment [7]; 0.158 in [8]; 0.928 in experiment [9]; 0.486 in experiment [10]; 0.848 in [11]; -0.156 in experiment [12]. Besides, the PBM binding z-score in experiment [13] was -0.534; in experiment [14] it was -0.684; in experiment [15] it was -0.634; in experiment [16] it was -0.346; in [17], -0.239; in experiment [18] it was -0.154. Also, the PBM binding z-score in experiment [19] was -0.863; in experiment [20] it was -0.272.
ACATACAGGTGAGTGAAGGTAACTCAGCTGGACG: the PBM binding z-score in experiment [1] was 0.866; in experiment [2] it was 0.707; in experiment [3], -0.217; in experiment [4], -0.161; in experiment [5] it was -0.321; in experiment [6], 1.21. Besides, the PBM binding z-score stood at 1.28 in [7]; 0.814 in experiment [8]; 0.519 in experiment [9]; 0.883 in experiment [10]; 2.31 in experiment [11]; 2.03 in experiment [12]. The PBM binding z-score is 0.417 in experiment [13]; 0.188 in experiment [14]; 0.393 in experiment [15]; 0.304 in experiment [16]; -0.247 in experiment [17]; 0.687 in experiment [18]. In addition, the PBM binding z-score in experiment [19] was -0.0591; in experiment [20], 0.763.
For the sequence TCTCGGAGGCCACGAAGGTCAGAGCTTTCCAGAG, the PBM binding z-score is 0.966 in [1]; 1.34 in experiment [2]; -0.257 in experiment [3]; 1.25 in experiment [4]; -1.36 in experiment [5]; 2.21 in [6]. Moreover, the PBM binding z-score in experiment [7] turned out to be 0.256; in [8] it was 1.82; in experiment [9], 1.63; in experiment [10], 1.54; in [11], 1.55; in experiment [12], 1.81. The PBM binding z-score is -1.16 in experiment [13]; -1.03 in [14]; 0.239 in experiment [15]; 2.19 in [16]; 0.613 in experiment [17]; 2.29 in [18]. Besides, the PBM binding z-score in experiment [19] is -1.17; in experiment [20], 3.38.
